This note sets out measurements from PubChem BioAssay.

Values without a mark were called inactive. For some of these results: Potency and affinity values are given separately. Activity calls are given as the source filed them. Unless noted, the rule behind the calls is not given here.

Broadly, the inhibition is the drop in the measured response relative to a control, in per cent.

The nature of assay [1]: antimalarial activity against Dd2 strain (AID 2302;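 active = growth inhibition above 50% at the single 2 µM test dose, taken to imply half-maximal potency below 2 µM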;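 note: 0% = DMSO untreated growth and 100% = chloroquine plus artemisinin killed control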). Particulars: P. falciparum Dd2 in RBCs, LDH growth readout, 72 h; at 2 µM; active compounds read high.
The nature of assay [2]: HepG2 cytotoxicity, primary screen, cytotoxicity control for P. falciparum antimalarial project, cell-based, ATP luminescence (AID 2303;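 active = inhibition above 50%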;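 note: 0% = DMSO wells and 100% = digitonin-killed cells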). The note with it: HepG2 viability, 24-48 h, at 10 µM, active compounds read high.
Assay [3] deals with L-lactate dehydrogenase (Plasmodium falciparum (isolate CDC / Honduras)) (UniProt Q27743). In words: PfLDH activity inhibition – cell lysate, 3D7 strain, counter-screen for P. falciparum growth inhibition project (AID 2304).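 Note: 0% = vehicle and 100% = reference inhibitor.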 The note with it: P. falciparum 3D7 crude extract, LDH APAD/NBT absorbance; at 2 µM; active compounds read high. A general note: Counterscreens check selectivity or assay interference.
Sequence of L-lactate dehydrogenase (Plasmodium falciparum (isolate CDC / Honduras)) (Q27743 whole entry, looked up): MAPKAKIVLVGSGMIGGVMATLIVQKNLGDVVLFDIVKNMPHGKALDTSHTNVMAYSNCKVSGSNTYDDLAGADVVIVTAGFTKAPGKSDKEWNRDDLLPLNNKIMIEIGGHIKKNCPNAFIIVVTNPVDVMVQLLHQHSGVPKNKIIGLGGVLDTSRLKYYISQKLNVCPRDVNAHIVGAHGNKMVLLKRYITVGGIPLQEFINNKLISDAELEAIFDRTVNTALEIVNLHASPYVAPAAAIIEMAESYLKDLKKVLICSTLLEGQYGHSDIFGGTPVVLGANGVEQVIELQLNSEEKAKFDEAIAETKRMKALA

Assay [4] can be described thus: inhibition of 3D7 malaria parasite growth – strain 3D7 (AID 2306).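 Note: 0% = DMSO wells and 100% = chloroquine plus artemisinin control wells.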 Particulars: P. falciparum 3D7 erythrocytic growth, LDH absorbance, 72 h; at 2 µM; active compounds read high.
The target of assay [5] is Calcium-dependent protein kinase 1 (Plasmodium falciparum (isolate 3D7)) (UniProt P62344). In words: PfCDPK1 kinase inhibitors, biochemical, TCAMS library (AID 1159585; cut-off not given, nearly all actives have IC50 up to about 0.98 µM;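 note: inhibitors leave more ATP so luminescence rises with inhibition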). Particulars: recombinant PfCDPK1, Kinase-Glo ATP depletion luminescence.
Sequence of Calcium-dependent protein kinase 1 (Plasmodium falciparum (isolate 3D7)) (P62344 whole entry, looked up): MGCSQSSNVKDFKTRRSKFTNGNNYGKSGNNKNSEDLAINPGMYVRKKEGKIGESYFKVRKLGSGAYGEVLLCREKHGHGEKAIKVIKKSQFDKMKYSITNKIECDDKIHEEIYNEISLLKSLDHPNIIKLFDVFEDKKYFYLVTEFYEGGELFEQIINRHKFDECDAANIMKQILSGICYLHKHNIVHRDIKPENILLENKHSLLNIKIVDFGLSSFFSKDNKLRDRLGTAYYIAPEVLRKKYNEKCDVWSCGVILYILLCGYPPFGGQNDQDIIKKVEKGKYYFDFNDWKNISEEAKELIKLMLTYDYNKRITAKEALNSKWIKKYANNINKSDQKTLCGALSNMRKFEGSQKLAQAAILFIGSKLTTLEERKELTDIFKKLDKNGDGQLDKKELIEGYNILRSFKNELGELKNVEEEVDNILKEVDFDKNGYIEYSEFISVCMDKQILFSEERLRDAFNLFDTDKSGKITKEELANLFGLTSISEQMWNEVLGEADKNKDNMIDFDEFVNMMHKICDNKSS
The target in assay [6] is Plasmodium falciparum protein kinase 6 (PK6, PF3D7_1337100) (UniProt Q8IDW1). In words: PfPK6 kinase inhibitors, biochemical, TCAMS library (AID 1159586). The note with it: recombinant PfPK6, Kinase-Glo ATP depletion luminescence.
Sequence of Plasmodium falciparum protein kinase 6 (PK6, PF3D7_1337100) (Q8IDW1 1-305): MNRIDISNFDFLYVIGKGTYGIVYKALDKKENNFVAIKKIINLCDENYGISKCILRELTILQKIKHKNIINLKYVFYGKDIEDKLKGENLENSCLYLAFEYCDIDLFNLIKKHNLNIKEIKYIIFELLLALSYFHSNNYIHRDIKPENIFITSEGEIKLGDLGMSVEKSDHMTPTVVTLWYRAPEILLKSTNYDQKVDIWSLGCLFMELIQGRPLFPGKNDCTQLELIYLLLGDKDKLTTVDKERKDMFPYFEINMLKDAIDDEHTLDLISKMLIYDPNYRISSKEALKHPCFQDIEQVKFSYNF
Assay [7] has as its target Protein kinase 7 (PK7), Plasmodium falciparum 3D7 (PF3D7_0213400) (UniProt Q7YTF7). In words: inhibition of Plasmodium PK7 catalytic activity – biochemical, TCAMS antimalarial set, Kinase-Glo luminescence (AID 1159587). Particulars: recombinant PfPK7, Kinase-Glo ATP depletion luminescence. (Kinase-Glo reads ATP consumption through a luciferase reaction.)
In assay [8] the target is Calcium-dependent protein kinase 4 (Plasmodium falciparum (isolate 3D7)) (UniProt Q8IBS5). In words: PfCDPK4 kinase inhibitors, biochemical, TCAMS library (AID 1159588; cut-off not given, nearly all actives have IC50 up to about 0.91 µM). Particulars: recombinant PfCDPK4, Kinase-Glo ATP depletion luminescence.
Sequence of Calcium-dependent protein kinase 4 (Plasmodium falciparum (isolate 3D7)) (Q8IBS5 whole entry, looked up): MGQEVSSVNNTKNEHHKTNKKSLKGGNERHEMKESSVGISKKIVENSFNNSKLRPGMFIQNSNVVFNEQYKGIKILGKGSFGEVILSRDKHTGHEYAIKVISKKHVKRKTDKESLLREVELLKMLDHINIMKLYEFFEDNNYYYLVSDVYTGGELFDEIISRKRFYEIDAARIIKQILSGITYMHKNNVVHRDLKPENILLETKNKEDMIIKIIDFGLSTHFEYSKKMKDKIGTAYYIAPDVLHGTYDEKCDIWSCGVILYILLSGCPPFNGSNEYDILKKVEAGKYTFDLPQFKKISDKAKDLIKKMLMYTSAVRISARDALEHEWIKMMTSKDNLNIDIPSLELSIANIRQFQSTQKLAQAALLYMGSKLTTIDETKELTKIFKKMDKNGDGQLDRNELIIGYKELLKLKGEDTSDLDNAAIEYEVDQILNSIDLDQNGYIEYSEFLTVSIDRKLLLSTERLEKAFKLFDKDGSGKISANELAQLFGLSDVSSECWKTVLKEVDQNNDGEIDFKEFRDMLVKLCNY

Sequence of Protein kinase 7 (PK7), Plasmodium falciparum 3D7 (PF3D7_0213400) (Q7YTF7 1-343): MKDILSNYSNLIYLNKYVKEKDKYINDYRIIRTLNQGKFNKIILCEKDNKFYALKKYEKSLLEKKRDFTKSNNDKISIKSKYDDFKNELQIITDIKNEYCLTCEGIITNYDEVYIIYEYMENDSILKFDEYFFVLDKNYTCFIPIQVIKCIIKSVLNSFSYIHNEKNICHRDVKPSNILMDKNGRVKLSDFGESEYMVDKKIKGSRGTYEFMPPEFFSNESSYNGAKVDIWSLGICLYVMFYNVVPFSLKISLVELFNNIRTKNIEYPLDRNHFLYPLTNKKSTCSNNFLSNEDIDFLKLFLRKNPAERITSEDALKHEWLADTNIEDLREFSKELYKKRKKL

`CCC(C)(C)c1ccc(OCC(O)CN2CCCCC2)c(C(C)(C)CC)c1` (stereo not given): the growth inhibition was 26% in assay [1] and 91% (active) in assay [4]. Also, the figures for the inhibition in assay [2] and in assay [3] were 14% and -9%, respectively. Also, the outcome in assay [5], in assay [6], in assay [7] and in assay [8] was inactive.
In the case of `CC1CN=C(c2ccc(NC(=O)c3ccc(C(=O)Nc4ccc(C5=NCC(C)N5)cc4)cc3)cc2)N1` (stereo not given), the growth inhibition is 100% (active) in assay [1] and 99% (active) in assay [4]. Also, the values for the inhibition in assay [2] and in assay [3] were 15% and -7%, respectively. In addition, the outcome in assay [5], in assay [6], in assay [7] and in assay [8] was inactive.
Take `O=C(NCCCN1CCC(N2CCCCC2)CC1)C1=Cc2cc(Br)ccc2OC1`: the growth inhibition in assay [1] is 19%; in assay [4], 100% (active). Moreover, the inhibition in assay [2] was 26%; in assay [3], -1%. Also, the outcome in assay [5], in assay [6], in assay [7] and in assay [8] was inactive.
As to `CCc1ccc(C2CCN(CCCCNC(=O)c3ccc(-c4ccc(Cl)cc4)cc3)CC2)c(O)c1`, the growth inhibition in assay [1] was 99% (active); in assay [4], 101% (active). The inhibition in assay [2] was 48%; in assay [3], 2%. Also, the result in assay [5], in assay [6], in assay [7] and in assay [8] was inactive.
In the case of `CCC(C)(C)c1ccc(Oc2ccc(NC(=O)Nc3ccc(Cl)c(Cl)c3)cc2)cc1`, the values for the growth inhibition in assay [1] and in assay [4] were 97% (active) and 98% (active), respectively. The inhibition was 13% in assay [2] and -1% in assay [3]. Besides, the outcome in assay [5], in assay [6], in assay [7] and in assay [8] was inactive.
Regarding `Cc1ccc(F)c(OCC2CCN(c3ccc(C(=O)NC4CC4)cn3)CC2)c1`, the growth inhibition in assay [1] was 95% (active); in assay [4] it was 94% (active). For the same compound, the inhibition in assay [2] was 4%; in assay [3], 2%. The result in assay [5], in assay [6], in assay [7] and in assay [8] was inactive.
As to `O=C(N[C@@H](Cc1ccccc1)C(=O)NCCN1CCCCC1)c1ccc(O)c(-c2ccc(Cl)c(Cl)c2)c1`, the growth inhibition in assay [1] was 97% (active); in assay [4], 99% (active). Also, the inhibition is 6% in assay [2] and -3% in assay [3]. For the same compound, the result in assay [5], in assay [6], in assay [7] and in assay [8] was inactive.
For `Nc1nc(F)nc2nc[nH]c12`, the growth inhibition is 25% in assay [1] and 89% (active) in assay [4]. Besides, the inhibition in assay [2] was 78% (active); in assay [3] it was -2%. Moreover, the outcome in assay [5], in assay [6], in assay [7] and in assay [8] was inactive.
Regarding `CC1CCN(CCCNc2ccc(C(=O)Nc3ccc(C(F)(F)F)cc3)cc2[N+](=O)[O-])CC1`, the growth inhibition in assay [1] is 100% (active); in assay [4] it was 101% (active). The inhibition in assay [2] is 62% (active); in assay [3] it was -3%. For the same compound, the outcome in assay [5], in assay [6], in assay [7] and in assay [8] was inactive.
Regarding `O=S(=O)(c1ccc(OCc2ccc(Cl)cc2)cc1)c1cc2c(cc1OCc1ccccc1)CCN(CC1CC1)CC2`, the growth inhibition is -2% in assay [1] and 82% (active) in assay [4]. The inhibition was 19% in assay [2] and -3% in assay [3]. For the same compound, the outcome in assay [5], in assay [6], in assay [7] and in assay [8] was inactive.
Turning to `CCN(CC)CCN(Cc1ccc(-c2ccc(C(F)(F)F)cc2)cc1)C(=O)Cn1c(CCc2cc(F)cc(F)c2)nc(=O)c2ccccc21`, the growth inhibition in assay [1] was 80% (active); in assay [4] it was 91% (active). Further, the values for the inhibition in assay [2] and in assay [3] were 30% and 2%, respectively. In addition, the result in assay [5], in assay [6], in assay [7] and in assay [8] was inactive.
Take `Cc1c(C2CCN(CCCCNC(=O)c3ccc(-c4ccc(C#N)cc4)cc3)CC2)c2ccccc2n1CCO`: the growth inhibition in assay [1] was 99% (active); in assay [4], 96% (active). In addition, the inhibition is 28% in assay [2] and 1% in assay [3]. Further, the result in assay [5], in assay [6], in assay [7] and in assay [8] was inactive.
As for `COc1ccc(Cn2c(N3CCN(S(=O)(=O)c4ccc(OC)cc4)CC3)nc3c2c(=O)n(CC2CC2)c(=O)n3CC2CC2)cc1`, the growth inhibition in assay [1] was 39%; in assay [4] it was 92% (active). The inhibition in assay [2] is -12%; in assay [3], -3%. The outcome in assay [5], in assay [6], in assay [7] and in assay [8] was inactive.
In the case of `O=C(C=Cc1ccc([N+](=O)[O-])cc1)N1CCC(CCN2CCC(c3c[nH]c4ccccc34)CC2)CC1`, the growth inhibition in assay [1] is 48%; in assay [4], 100% (active). The inhibition in assay [2] was 60% (active); in assay [3], -2%. For the same compound, the result in assay [5], in assay [6], in assay [7] and in assay [8] was inactive.
Turning to `COc1cccc(-c2csc(C(=O)NCC3CCN(Cc4ccc(C(C)C)cc4)C3)c2)c1` (stereo not given), the growth inhibition was 9% in assay [1] and 86% (active) in assay [4]. For the same compound, the inhibition in assay [2] is 35%; in assay [3], 0%. The result in assay [5], in assay [6], in assay [7] and in assay [8] was inactive.
`CCOC(=O)Nc1cc(-c2csc(N=C(N)N)n2)cc([N+](=O)[O-])c1`: the growth inhibition is 88% (active) in assay [1] and 101% (active) in assay [4]. The inhibition in assay [2] is 12%; in assay [3], -8%. Besides, the result in assay [5], in assay [6], in assay [7] and in assay [8] was inactive.
Take `NC(=S)Cc1ccc2c(c1)OCO2`: the growth inhibition in assay [1] is -3%; in assay [4], 96% (active). Also, the inhibition in assay [2] was 43%; in assay [3] it was -2%. The result in assay [5], in assay [6], in assay [7] and in assay [8] was inactive.
In the case of `CCOc1ccccc1C=CC(=O)Nc1ccc2nc(N3CCN(C)CC3)cc(C)c2c1`, the growth inhibition was 91% (active) in assay [1] and 102% (active) in assay [4]. The results for the inhibition in assay [2] and in assay [3] were 16% and -1%, respectively. Also, the result in assay [5], in assay [6], in assay [7] and in assay [8] was inactive.
As for `CCCc1cc(NCC)nc(Nc2ccc(C)cc2)n1`, the growth inhibition in assay [1] was 16%; in assay [4], 95% (active). Moreover, the results for the inhibition in assay [2] and in assay [3] were 22% and -1%, respectively. In addition, the result in assay [5], in assay [6], in assay [7] and in assay [8] was inactive.
For the compound `CCc1cc(CNC2CCN(CCc3c(F)cnc4ccc(OC)nc34)CC2)cc2c1OCCO2`, the growth inhibition in assay [1] is 94% (active); in assay [4], 100% (active). Also, the results for the inhibition in assay [2] and in assay [3] were 46% and 1%, respectively. The result in assay [5], in assay [6], in assay [7] and in assay [8] was inactive.
